Data reported in PubChem BioAssay (Tox21).
Inconclusive results are not listed. The source made the active and inactive calls. Calls follow the shape of the dose curve; as a rule, active = well fitted curve in the direction sought with a large enough effect in the repeat runs; inconclusive = weak or mixed curves; inactive = no such curve, though single readings can be large; an effect the other way counts as inactive or inconclusive.

How the values were obtained:
[1] = qHTS RealTime-Glo MT Cell Viability Assay in HEK293 cells - 16 hour (AID 1224872); also: top concentration of the series differs between compounds; nearly all actives have a fitted effect of over 50% in size
Outline: (§1)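 HEK293 cells were seeded at 600 cells/well together with NanoLuc luciferase and cell-permeant prosubstrate, preincubated 5 h at 37 C/5% CO2, then given compound in DMSO by pintool. Luminescence from viable-cell prosubstrate reduction was read repeatedly over 40 h.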

[2] = qHTS RealTime-Glo MT Cell Viability Assay in HepG2 cells - 8 hour (AID 1224873); also: nearly all actives have a fitted effect of over 55% in size
Outline: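 HepG2 cells mixed with RealTime-Glo MT reagents (NanoLuc plus cell-permeant prosubstrate) were seeded at 600 cells/well, incubated 5 h at 37 C/5% CO2, then pinned with compounds in DMSO; nonlytic luminescence tracked viability during 40 h treatment.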

[3] = qHTS RealTime-Glo MT Cell Viability Assay in HEK293 cells - 40 hour (AID 1224874); details: RealTime-Glo luminescence; max response: stronger effect = lower value; also: nearly all actives have a fitted effect of over 50% in size
Outline: (§2)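 Viable HEK293 cells reduce a cell-permeant prosubstrate; the product diffuses out and is consumed by NanoLuc in the medium to give light. Compounds went in after a 5 h incubation and plates were read over the treatment course.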

[4] = A CellTox Green Cytotoxicity Assay to monitor cytotoxicity in HEK293 cells - 24 hour (AID 1224875); also: series mostly up to about 77 µM; nearly all actives have a fitted effect of over 45% in size
Outline: (§3)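 Fluorescence intensity, read at 0, 8, 16, 24, 32 and 40 h of compound treatment, reflected dye binding to DNA of dead HEK293 cells; compounds (23 nL, DMSO) were added 5 h after plating cells with reagent.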

[5] = A CellTox Green Cytotoxicity Assay to monitor cytotoxicity in HepG2 cells - 16 hour (AID 1224876); also: nearly all actives have a fitted effect of over 45% in size
Outline: (§4)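 Using 1536-well format, dye-containing HepG2 suspension was seeded, allowed 5 h at 37 C/5% CO2, dosed by pintool with compounds, positive and negative controls, and imaged for fluorescence across 40 h.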

[6] = qHTS RealTime-Glo MT Cell Viability Assay in HepG2 cells - 32 hour (AID 1224877); also: nearly all actives have a fitted effect of over 55% in size
Outline: (§5)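 HepG2 cells were seeded at 600 cells/well together with NanoLuc luciferase and a cell-permeant prosubstrate, preincubated 5 h at 37 C/5% CO2, then pin-dosed with compounds in DMSO. Nonlytic luminescence from viable cells was read at each time point.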

[7] = A CellTox Green Cytotoxicity Assay to monitor cytotoxicity in HepG2 cells - 24 hour (AID 1224878); also: nearly all actives have a fitted effect of over 45% in size
Outline: as §4

[8] = A CellTox Green Cytotoxicity Assay to monitor cytotoxicity in HepG2 cells - 40 hour (AID 1224879); also: nearly all actives have a fitted effect of over 40% in size
Outline: as §4

[9] = qHTS RealTime-Glo MT Cell Viability Assay in HEK293 cells - 0 hour (AID 1224880); also: top concentration of the series differs between compounds; nearly all actives have a fitted effect of over 45% in size
Outline: as §2

[10] = A CellTox Green Cytotoxicity Assay to monitor cytotoxicity in HEK293 cells - 32 hour (AID 1224881); also: nearly all actives have a fitted effect of over 40% in size
Outline: as §3

[11] = A CellTox Green Cytotoxicity Assay to monitor cytotoxicity in HepG2 cells - 0 hour (AID 1224882); also: nearly all actives have a fitted effect of over 35% in size
Outline: as §4

[12] = A CellTox Green Cytotoxicity Assay to monitor cytotoxicity in HepG2 cells - 32 hour (AID 1224883); also: nearly all actives have a fitted effect of over 50% in size
Outline: as §4

[13] = A CellTox Green Cytotoxicity Assay to monitor cytotoxicity in HEK293 cells - 8 hour (AID 1224884); also: nearly all actives have a fitted effect of over 35% in size
Outline: as §3

[14] = qHTS RealTime-Glo MT Cell Viability Assay in HepG2 cells - 16 hour (AID 1224885); also: nearly all actives have a fitted effect of over 50% in size
Outline: as §5

[15] = qHTS RealTime-Glo MT Cell Viability Assay in HEK293 cells - 24 hour (AID 1224886)
Outline: as §1

[16] = qHTS RealTime-Glo MT Cell Viability Assay in HEK293 cells - 8 hour (AID 1224887)
Outline: as §2

[17] = A CellTox Green Cytotoxicity Assay to monitor cytotoxicity in HEK293 cells - 16 hour (AID 1224888); also: nearly all actives have a fitted effect of over 35% in size
Outline: as §3

[18] = qHTS RealTime-Glo MT Cell Viability Assay in HepG2 cells - 0 hour (AID 1224889); also: nearly all actives have a fitted effect of over 50% in size
Outline: as §5

[19] = qHTS assay to identify small molecule antagonists of the estrogen receptor alpha (ER-alpha) signaling pathway using the BG1 cell line in the presence of 0.1 nM 17-beta-estradiol - cell viability counter screen (AID 1259241); also: nearly all actives have a fitted effect of over 40% in size
Outline: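 VM7Luc4E2 cells (endogenous full-length ER-alpha, 4xERE-luciferase), cultured 5 days in charcoal-stripped serum, exposed to compounds with 0.1 nM 17beta-estradiol (final) for 22 hr at 37C. Viability read in same wells as live-cell protease fluorescence after 30 min.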

[20] = A CellTox Green Cytotoxicity Assay to monitor cytotoxicity in HepG2 cells - 8 hour (AID 1224890); also: nearly all actives have a fitted effect of over 45% in size
Outline: as §4
% is scaled to controls: 0 for no effect and ±100 for the full control effect.

CC(=O)/C=C/C1C(C)=CCC(C)C1(C)C (stereo not drawn)
inactive: Potency [1] | outcome [2] | max response [3] 1.21% | outcome [4] | outcome [5] | outcome [6] | outcome [7] | Potency [8] | Potency [9] | Potency [10] | outcome [11] | Potency [12] | Potency [13] | outcome [14] | Potency [15] | Potency [16] | outcome [17] | Potency [18] | Potency [19]

CCCC(=O)C(C)=O
inactive: Potency [1] | outcome [2] | max response [3] -1.51% | outcome [4] | outcome [5] | outcome [6] | outcome [7] | Potency [8] | Potency [9] | Potency [10] | outcome [11] | Potency [12] | Potency [13] | outcome [14] | Potency [15] | Potency [16] | outcome [17] | Potency [18] | outcome [20] | Potency [19]

CC(C)c1ccc2cc(C(C)C)ccc2c1
inactive: Potency [1] | outcome [2] | max response [3] 11.1% | outcome [4] | outcome [5] | outcome [6] | outcome [7] | Potency [8] | Potency [9] | Potency [10] | outcome [11] | Potency [12] | Potency [13] | outcome [14] | Potency [15] | Potency [16] | outcome [17] | Potency [18] | outcome [20] | Potency [19]

CCOC(=O)/C=C/c1ccccc1
inactive: Potency [1] | outcome [2] | max response [3] -4.48% | outcome [4] | outcome [5] | outcome [6] | outcome [7] | Potency [8] | Potency [9] | Potency [10] | outcome [11] | Potency [12] | Potency [13] | outcome [14] | Potency [15] | Potency [16] | outcome [17] | Potency [18] | Potency [19]

O=S(=O)(O)c1ccc2cc(O)c(S(=O)(=O)O)cc2c1
inactive: Potency [1] | outcome [2] | max response [3] -1.21% | outcome [4] | outcome [5] | outcome [6] | outcome [7] | Potency [8] | Potency [9] | Potency [10] | outcome [11] | Potency [12] | Potency [13] | outcome [14] | Potency [15] | Potency [16] | outcome [17] | Potency [19]

CC/C=C\CC1=C(C)CCC1=O
inactive: Potency [1] | outcome [2] | max response [3] 0.983% | outcome [4] | outcome [5] | outcome [6] | outcome [7] | Potency [8] | Potency [9] | Potency [10] | outcome [11] | Potency [12] | Potency [13] | outcome [14] | Potency [15] | Potency [16] | outcome [17] | Potency [18] | outcome [20] | Potency [19]

CCC(C)NC(N)=O (stereo not drawn)
inactive: Potency [1] | outcome [2] | max response [3] 0.218% | outcome [4] | outcome [5] | outcome [6] | outcome [7] | Potency [8] | Potency [9] | Potency [10] | outcome [11] | Potency [12] | Potency [13] | outcome [14] | Potency [15] | Potency [16] | outcome [17] | Potency [18] | outcome [20] | Potency [19]

CCCC/C=C\CCCCCCCCCC=O
inactive: Potency [1] | outcome [2] | max response [3] -10.9% | outcome [4] | outcome [5] | outcome [6] | outcome [7] | Potency [8] | Potency [9] | Potency [10] | outcome [11] | Potency [12] | Potency [13] | outcome [14] | Potency [15] | Potency [16] | outcome [17] | Potency [18] | outcome [20] | Potency [19]

CCCCC(CC)COCCO (stereo not drawn)
inactive: Potency [1] | outcome [2] | max response [3] -0.338% | outcome [4] | outcome [5] | outcome [6] | outcome [7] | Potency [8] | Potency [9] | Potency [10] | outcome [11] | Potency [12] | Potency [13] | outcome [14] | Potency [15] | Potency [16] | outcome [17] | Potency [18] | outcome [20] | Potency [19]

C=C(C)C(=O)OCCNC(C)(C)C
inactive: Potency [1] | outcome [2] | max response [3] 0.848% | outcome [4] | outcome [5] | outcome [6] | outcome [7] | Potency [8] | Potency [9] | Potency [10] | outcome [11] | Potency [12] | Potency [13] | outcome [14] | Potency [15] | Potency [16] | outcome [17] | Potency [18] | Potency [19]

NC(CO)C(=O)NNCc1ccc(O)c(O)c1O (stereo not drawn)
inactive: Potency [1] | outcome [2] | max response [3] 2.85% | outcome [4] | outcome [5] | outcome [6] | outcome [7] | Potency [8] | Potency [9] | Potency [10] | outcome [11] | Potency [12] | Potency [13] | outcome [14] | Potency [15] | Potency [16] | outcome [17] | Potency [18] | outcome [20] | Potency [19]

CN(C)c1ccc(C=O)cc1
inactive: Potency [1] | outcome [2] | max response [3] 14.8% | outcome [4] | outcome [5] | outcome [6] | outcome [7] | Potency [8] | Potency [9] | Potency [10] | outcome [11] | Potency [12] | Potency [13] | Potency [15] | Potency [16] | outcome [17] | Potency [18] | outcome [20] | Potency [19]

COc1cc(NS(=O)(=O)c2ccc(N)cc2)nc(OC)n1
inactive: Potency [1] | outcome [2] | max response [3] 5.69% | outcome [4] | outcome [5] | outcome [6] | outcome [7] | Potency [8] | Potency [9] | Potency [10] | outcome [11] | Potency [12] | outcome [14] | Potency [15] | Potency [16] | outcome [17] | Potency [18] | outcome [20] | Potency [19]
